In experiment [1] the target is Estrogen receptor beta (Homo sapiens) (UniProt Q92731). The experiment is described as follows: qHTS assay to identify small molecule agonists of the estrogen receptor beta (ER-beta) signaling pathway (AID 1259377; active means well fitted activation curve with a large enough effect in the signal ratio in the repeat runs, not every such curve was filed as active; the % refers to the signal ratio). In short, it runs like this: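 qHTS in ER-beta-UAS-bla HEK293T cells: 6 hr settling, then 16 hr compound at 37C, then LiveBLAzer substrate 2 h at RT before fluorescence reading.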
Background: Quantitative high-throughput screening tests each substance at several concentrations.

Experiment [2] is described as follows: qHTS assay to identify small molecule agonists of the androgen receptor (AR) signaling pathway in the presence of an antagonist - cell viability counter screen (AID 1259379). Further: nearly all actives have a fitted effect of over 25% in size. Further: potency means the concentration at half of the fitted maximal effect. A digest of the protocol: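 MDA-kb2 viability measured by CellTiter-Fluor fluorescence in the same wells as the luciferase signal; nilutamide 3.0uM final; 15-point compound titration; 16 hr at 37C.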

Experiment [3] is described as follows: qHTS assay to identify small molecule antagonists of the estrogen receptor beta (ER-beta) signaling pathway - cell viability counter screen (AID 1259382). Further: nearly all actives have a fitted effect of over 55% in size. Further: potency means the concentration at half of the fitted maximal effect. A digest of the protocol:
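Readout: luminescence, CellTiter-Glo, same wells as bla assay. System: ER-beta-UAS-bla GripTite HEK293T, 2% charcoal-stripped FBS. Exposure: compounds plus 1nM 17-beta-estradiol, 16 hr, 37C.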

For experiment [4], the target named is Estrogen receptor (Homo sapiens) (UniProt P03372). In words: qHTS assay to identify small molecule agonists of the estrogen receptor alpha (ER-alpha) signaling pathway in the presence of an antagonist (AID 1259383; calls by dose curve; further: top concentration of the series differs between compounds; nearly all actives have a fitted effect of over 15% in size). A digest of the protocol:
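Quantitative HTS confirmation: compounds titrated at 15 concentrations onto estrogen-deprived VM7Luc4E2 cells carrying a four-ERE luciferase construct, with ICI-182,780 present at 10.0nM final. Signal is luminescence after 22hr exposure.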

A short description of experiment [5]: qHTS assay to identify small molecule agonists or antagonists of the thyroid stimulating hormone receptor (TSHR) signaling pathway - wild type cell line counter screen (AID 1259384; calls by dose curve). In short, it runs like this:
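Wild-type HEK293 cells were plated 18 h at 37 C/5% CO2, pin-dosed with compound plus Ro20-1724 medium, held 30 min at room temperature, then given cAMP-d2 and anti-cAMP-cryptate; fluorescence was read after 1 h. Fifteen concentrations, triplicate.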

Experiment [6] in a line: qHTS assay to identify small molecule agonists of the estrogen receptor alpha (ER-alpha) signaling pathway in the presence of an antagonist - cell viability counter screen (AID 1259386).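 Further: series mostly up to about 92 µM; cells exposed to compounds for 22 h at 37 °C before the viability read; nearly all actives have a fitted effect of over 30% in size.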 A digest of the protocol:
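The test measures whether compounds kill ER-alpha reporter cells (VM7Luc4E2) under antagonist co-treatment (ICI-182,780, 10.0nM). Fluorescence from CellTiter-Fluor is read after a 22hr exposure.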

For experiment [7], the target named is Progesterone receptor (Homo sapiens) (UniProt P06401). In words: qHTS assay to identify small molecule agonists of the progesterone receptor (PR) signaling pathway (AID 1346784; calls by dose curve; further: nearly all actives have a fitted effect of over 30% in size). In short, it runs like this:
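Fluorescence from LiveBLAzer B/G FRET substrate cleavage (2 hr, RT) reported PR activation in PR-UAS-bla HEK 293T cells treated 16 hr at 37C/5% CO2 with compounds; medium contained 2% charcoal-stripped FBS.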

Experiment [8] has the same target. In words: qHTS assay to identify small molecule antagonists of the progesterone receptor (PR) signaling pathway (AID 1346795; active means well fitted inhibition curve with a large enough effect in the signal ratio in the repeat runs, not every such curve was filed as active; the % refers to the signal ratio; further: potency means the concentration at half of the fitted maximal effect). A digest of the protocol: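 Fluorescence intensity measured 2 hr after adding beta-lactamase FRET substrate to PR-UAS-bla HEK293T cells that had been co-treated 16 hr with compound and 1 nM R5020 (final concentration) in 2% charcoal-stripped FBS.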

Experiment [9] is described as follows: qHTS assay to identify small molecule antagonists of the progesterone receptor (PR) signaling pathway - cell viability counter screen (AID 1346798). Further: nearly all actives have a fitted effect of over 50% in size. Further: potency means the concentration at half of the fitted maximal effect. In short, it runs like this: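 CellTiter-Glo luminescence; PR-UAS-bla HEK293T, 3,000 cells/well; compound + R5020, 16 hr, 37C/5% CO2; 30 min RT before read.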
Experiment [10] in a line: qHTS assay to identify small molecule agonists of the progesterone receptor (PR) signaling pathway - cell viability counter screen (AID 1346799; calls by dose curve; further: nearly all actives have a fitted effect of over 45% in size; further: potency means the concentration at half of the fitted maximal effect). In short, it runs like this:
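In parallel with the beta-lactamase readout, cytotoxicity toward PR-UAS-bla HEK293T cells was measured by CellTiter-Glo luminescence following 16 hr compound incubation in 2% charcoal-stripped FBS medium.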

Experiment [11] is described as follows: qHTS assay to identify small molecule antagonists of the TGF-beta/Smad signaling pathway - cell viability counter screen (AID 1346824). Further: nearly all actives have a fitted effect of over 50% in size. A digest of the protocol: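 SBE-bla HEK 293T cells were plated overnight at 37 C, then given compounds in DMSO plus TGF-beta1 (added as 0.25 ng/mL solution) for 5 hr. After the bla read, CellTiter-Glo was added to the same wells and luminescence read after 30 min at room temperature.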

Experiment [12] is described as follows: qHTS assay to identify small molecule agonists of the TGF-beta/Smad signaling pathway - cell viability counter screen (AID 1346829). Further: top concentration of the series differs between compounds; nearly all actives have a fitted effect of over 45% in size. In short, it runs like this: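 SBE-bla HEK 293T cells plated overnight, compound exposure 5 hr at 37 C. Viability read in the same wells by CellTiter-Glo luminescence after 30 min at room temperature, following the beta-lactamase read.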

A short description of experiment [13]: qHTS assay to identify small molecule agonists of the TGF-beta/Smad signaling pathway (AID 1346859; active means well fitted activation curve with a large enough effect in the signal ratio in the repeat runs, not every such curve was filed as active; the % refers to the signal ratio; further: potency means the concentration at half of the fitted maximal effect; on activation: series mostly up to about 77 µM). A digest of the protocol: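 After overnight seeding, SBE-bla HEK 293T cells are dosed with compounds in DMSO and kept 5 hr at 37 C, 5% CO2. LiveBLAzer-type FRET substrate is then applied for 2 hr at room temperature.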
In experiment [14] the target is Thyrotropin-releasing hormone receptor (Homo sapiens) (UniProt P34981). The experiment is described as follows: qHTS assay to identify small molecule antagonists of the thyrotropin-releasing hormone receptor (TRHR) signaling pathway (AID 1346877; active means well fitted inhibition curve with a large enough effect in the repeat runs, not every such curve was filed as active; further: series mostly up to about 51 µM). In short, it runs like this:
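Overnight-plated (18 h, 37 °C) HEK293 cells expressing TRHR were dye-loaded 2 h, treated with compound, then stimulated with TRH at 1 nM final. Fluorescence intensity was captured every second for 3 min.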

For experiment [15] the target is unchanged. In words: qHTS assay to identify small molecule agonists of the thyrotropin-releasing hormone receptor (TRHR) signaling pathway (AID 1346891; calls by dose curve;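 further: HEK293 cells expressing TRHR with calcium dye readout; series mostly up to about 58 µM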). In short, it runs like this: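 Compounds were tested as agonists at 15 concentrations, in triplicate, on TRHR-Hek293 cells; calcium-sensitive dye fluorescence was recorded for 3 min following addition.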
Experiment [16] is described as follows: qHTS assay to identify small molecule agonists of the estrogen receptor beta (ER-beta) signaling pathway - cell viability counter screen (AID 1259380). Further: nearly all actives have a fitted effect of over 30% in size. Further: potency means the concentration at half of the fitted maximal effect. In short, it runs like this:
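Measured: luminescence from CellTiter-Glo after 30 min at room temperature, added to wells already read for the LiveBLAzer FRET reporter (2 hr substrate); ER-beta-UAS-bla HEK293T cells had 16 hr compound treatment at 37C, 5% CO2.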

For experiment [17], the target named is Thyrotropin receptor (Homo sapiens) (UniProt P16473). The experiment is described as follows: qHTS assay to identify small molecule antagonists of the thyroid stimulating hormone receptor (TSHR) signaling pathway (AID 1259385; calls by dose curve; further: nearly all actives have a fitted effect of over 20% in size). A digest of the protocol:
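TSHR-HEK293 cells were plated and held 18 h at 37C/5% CO2, then given compound plus Ro20-1724 and stimulated with TSH at 1.5 ng/mL final. After 30 min at room temperature, cAMP was detected with cAMP-d2/anti-cAMP-cryptate (1 h) by fluorescence.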

Experiment [18] addresses Androgen receptor (Homo sapiens) (UniProt P10275). The experiment is described as follows: qHTS assay to identify small molecule agonists of the androgen receptor (AR) signaling pathway in the presence of an antagonist (AID 1259381; calls by dose curve; further: nearly all actives have a fitted effect of over 15% in size). A digest of the protocol:
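Luminescent ONE-Glo read, 30min at room temperature, follows 16hr compound exposure (15 concentrations) of MDA-kb2 cells at 37C, 0% CO2, with nilutamide added at 3.0uM final.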

Each structure is given as a SMILES string. Unmarked numbers belong to inactive results. Results filed as inconclusive are left out. Active and inactive are the calls of the source. Unless noted, the call rests on the fitted dose curve; in most records, active means well fitted curve in the direction sought with a large enough effect in the repeat runs; inconclusive means weak or mixed curves; inactive means no such curve, though single readings can be large; an effect the other way counts as inactive or inconclusive.

Sequence of Thyrotropin receptor (Homo sapiens) (P16473 whole entry, looked up): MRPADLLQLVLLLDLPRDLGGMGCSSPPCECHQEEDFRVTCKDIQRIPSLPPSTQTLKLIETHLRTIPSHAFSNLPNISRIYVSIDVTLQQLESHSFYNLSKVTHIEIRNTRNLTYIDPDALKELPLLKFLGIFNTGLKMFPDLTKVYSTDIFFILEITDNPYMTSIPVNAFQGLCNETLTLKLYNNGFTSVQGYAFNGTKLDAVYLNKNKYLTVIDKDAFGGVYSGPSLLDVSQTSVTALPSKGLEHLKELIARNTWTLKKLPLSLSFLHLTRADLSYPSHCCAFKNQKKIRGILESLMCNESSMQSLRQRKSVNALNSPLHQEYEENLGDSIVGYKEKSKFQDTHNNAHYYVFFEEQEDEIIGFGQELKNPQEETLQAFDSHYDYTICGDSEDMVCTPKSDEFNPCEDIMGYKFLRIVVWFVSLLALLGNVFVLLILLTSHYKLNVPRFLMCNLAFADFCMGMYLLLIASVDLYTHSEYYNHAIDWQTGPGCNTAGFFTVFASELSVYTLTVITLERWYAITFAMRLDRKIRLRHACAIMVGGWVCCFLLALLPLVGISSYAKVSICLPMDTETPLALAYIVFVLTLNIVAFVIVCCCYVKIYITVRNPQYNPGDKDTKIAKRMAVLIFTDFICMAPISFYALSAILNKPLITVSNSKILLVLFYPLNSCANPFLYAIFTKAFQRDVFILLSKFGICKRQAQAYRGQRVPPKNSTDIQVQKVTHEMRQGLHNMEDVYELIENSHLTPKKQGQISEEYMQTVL
Sequence of Thyrotropin-releasing hormone receptor (Homo sapiens) (P34981 whole entry, looked up): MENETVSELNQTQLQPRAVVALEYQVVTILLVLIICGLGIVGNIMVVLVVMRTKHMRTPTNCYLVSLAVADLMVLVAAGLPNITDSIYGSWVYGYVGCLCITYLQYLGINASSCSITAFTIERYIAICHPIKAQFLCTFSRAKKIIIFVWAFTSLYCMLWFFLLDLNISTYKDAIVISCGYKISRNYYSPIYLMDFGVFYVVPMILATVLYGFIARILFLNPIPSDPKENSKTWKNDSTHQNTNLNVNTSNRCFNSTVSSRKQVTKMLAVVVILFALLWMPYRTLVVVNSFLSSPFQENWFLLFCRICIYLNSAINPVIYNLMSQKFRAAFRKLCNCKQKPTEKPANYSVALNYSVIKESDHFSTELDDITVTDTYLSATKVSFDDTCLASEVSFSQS
Sequence of Estrogen receptor (Homo sapiens) (P03372 whole entry, looked up): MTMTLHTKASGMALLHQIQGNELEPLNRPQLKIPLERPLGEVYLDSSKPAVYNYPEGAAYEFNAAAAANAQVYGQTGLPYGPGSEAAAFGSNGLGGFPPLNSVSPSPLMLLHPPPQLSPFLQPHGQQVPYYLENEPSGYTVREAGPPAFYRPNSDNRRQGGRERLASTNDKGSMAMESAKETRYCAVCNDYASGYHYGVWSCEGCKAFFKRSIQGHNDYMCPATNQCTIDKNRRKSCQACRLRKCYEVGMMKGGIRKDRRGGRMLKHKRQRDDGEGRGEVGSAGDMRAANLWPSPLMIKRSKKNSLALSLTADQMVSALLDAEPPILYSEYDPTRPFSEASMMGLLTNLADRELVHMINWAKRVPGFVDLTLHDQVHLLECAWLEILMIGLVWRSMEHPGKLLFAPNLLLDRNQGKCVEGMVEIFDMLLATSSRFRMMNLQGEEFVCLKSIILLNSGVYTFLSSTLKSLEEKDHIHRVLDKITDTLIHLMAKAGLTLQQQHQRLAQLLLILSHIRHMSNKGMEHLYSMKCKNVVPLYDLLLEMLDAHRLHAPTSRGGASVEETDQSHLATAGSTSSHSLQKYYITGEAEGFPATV
Sequence of Androgen receptor (Homo sapiens) (P10275 whole entry, looked up): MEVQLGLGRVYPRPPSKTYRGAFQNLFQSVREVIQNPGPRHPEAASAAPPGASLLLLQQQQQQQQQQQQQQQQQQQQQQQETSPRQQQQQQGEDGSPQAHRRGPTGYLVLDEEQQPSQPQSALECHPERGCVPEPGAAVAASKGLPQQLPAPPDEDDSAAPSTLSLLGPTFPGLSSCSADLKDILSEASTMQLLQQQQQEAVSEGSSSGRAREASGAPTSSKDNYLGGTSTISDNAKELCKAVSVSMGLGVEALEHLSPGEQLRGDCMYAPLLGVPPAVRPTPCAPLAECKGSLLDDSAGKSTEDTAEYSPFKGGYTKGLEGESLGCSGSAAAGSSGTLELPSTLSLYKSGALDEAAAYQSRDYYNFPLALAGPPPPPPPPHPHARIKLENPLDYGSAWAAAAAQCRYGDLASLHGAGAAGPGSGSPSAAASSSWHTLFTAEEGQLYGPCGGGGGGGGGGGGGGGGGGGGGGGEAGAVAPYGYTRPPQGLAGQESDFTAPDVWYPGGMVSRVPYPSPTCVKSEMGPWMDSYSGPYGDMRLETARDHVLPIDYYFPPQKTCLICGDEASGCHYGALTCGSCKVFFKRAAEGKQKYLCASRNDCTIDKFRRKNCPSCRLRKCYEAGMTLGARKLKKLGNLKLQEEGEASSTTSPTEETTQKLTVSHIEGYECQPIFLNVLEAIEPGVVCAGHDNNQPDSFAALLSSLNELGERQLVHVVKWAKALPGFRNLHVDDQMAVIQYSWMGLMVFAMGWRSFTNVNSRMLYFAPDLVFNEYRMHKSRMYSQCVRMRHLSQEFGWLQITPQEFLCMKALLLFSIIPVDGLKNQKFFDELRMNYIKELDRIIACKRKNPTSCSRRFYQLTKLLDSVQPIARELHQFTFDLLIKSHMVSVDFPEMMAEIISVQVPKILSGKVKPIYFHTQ
Sequence of Estrogen receptor beta (Homo sapiens) (Q92731 whole entry, looked up): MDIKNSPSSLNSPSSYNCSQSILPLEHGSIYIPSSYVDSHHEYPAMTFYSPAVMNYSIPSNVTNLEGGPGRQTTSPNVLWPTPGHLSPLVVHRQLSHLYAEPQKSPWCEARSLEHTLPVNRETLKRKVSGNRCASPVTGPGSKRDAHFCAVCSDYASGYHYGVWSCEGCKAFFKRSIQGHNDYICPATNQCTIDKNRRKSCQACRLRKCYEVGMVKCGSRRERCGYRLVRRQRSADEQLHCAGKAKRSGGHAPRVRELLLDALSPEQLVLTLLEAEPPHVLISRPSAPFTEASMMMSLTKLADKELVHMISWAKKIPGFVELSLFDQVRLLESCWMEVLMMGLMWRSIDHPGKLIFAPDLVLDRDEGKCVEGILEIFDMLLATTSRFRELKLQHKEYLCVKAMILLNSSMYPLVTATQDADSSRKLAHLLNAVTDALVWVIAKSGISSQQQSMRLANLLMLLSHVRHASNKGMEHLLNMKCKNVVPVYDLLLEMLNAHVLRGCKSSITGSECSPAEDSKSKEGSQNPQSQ
Sequence of Progesterone receptor (Homo sapiens) (P06401 whole entry, looked up): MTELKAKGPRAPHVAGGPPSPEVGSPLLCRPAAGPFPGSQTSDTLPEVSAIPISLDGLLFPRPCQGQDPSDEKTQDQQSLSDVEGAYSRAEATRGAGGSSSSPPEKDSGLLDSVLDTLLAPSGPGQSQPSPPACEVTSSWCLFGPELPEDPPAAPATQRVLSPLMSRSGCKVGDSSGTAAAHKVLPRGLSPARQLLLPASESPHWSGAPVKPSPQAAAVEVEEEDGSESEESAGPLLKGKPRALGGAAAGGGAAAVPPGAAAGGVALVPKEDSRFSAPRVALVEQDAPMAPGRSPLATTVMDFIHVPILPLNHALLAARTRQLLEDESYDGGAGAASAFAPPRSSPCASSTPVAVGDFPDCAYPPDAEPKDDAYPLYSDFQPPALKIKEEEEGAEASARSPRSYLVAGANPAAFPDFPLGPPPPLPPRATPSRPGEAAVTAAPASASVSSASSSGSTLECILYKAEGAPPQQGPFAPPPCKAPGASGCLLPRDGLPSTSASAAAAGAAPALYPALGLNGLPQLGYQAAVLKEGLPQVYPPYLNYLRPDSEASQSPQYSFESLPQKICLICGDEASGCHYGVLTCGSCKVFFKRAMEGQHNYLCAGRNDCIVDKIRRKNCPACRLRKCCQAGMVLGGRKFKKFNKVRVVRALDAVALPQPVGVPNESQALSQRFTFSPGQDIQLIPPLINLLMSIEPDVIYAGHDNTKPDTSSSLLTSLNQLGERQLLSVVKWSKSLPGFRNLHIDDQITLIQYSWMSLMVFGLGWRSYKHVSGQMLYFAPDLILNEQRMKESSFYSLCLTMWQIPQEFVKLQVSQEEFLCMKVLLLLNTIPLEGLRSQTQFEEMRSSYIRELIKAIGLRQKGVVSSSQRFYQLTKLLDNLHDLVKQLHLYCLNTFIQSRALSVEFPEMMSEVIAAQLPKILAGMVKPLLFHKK

`COC(=O)CS`: the Potency result in experiment [1], in experiment [2], in experiment [3], in experiment [4], in experiment [6] and in [7] was “inactive” in each case. For the same compound, the Potency result in [8], in experiment [9], in experiment [10], in experiment [11], in [12] and in [13] was “inactive” in each case. Besides, the Potency result in experiment [15] is “inactive”. The outcome in [5] and in [14] was inactive.
As for `COC(=O)c1nc(Cl)c(Cl)nc1N`, the results for the Potency in [2], in experiment [16] and in experiment [13] were 29.8 µM (active), 29.8 µM (active) and 23.9 µM (active), respectively. Further, the Potency result in [4], in experiment [17], in experiment [6], in experiment [11] and in experiment [15] was “inactive” each time. The compound was called inactive in experiment [5] and in experiment [14].
Turning to `CC1=Nc2ccc3ccccc3c2C1(C)C`, the Potency entry in experiment [2], in experiment [18], in experiment [4], in [6], in experiment [11] and in experiment [12] was “inactive” in each case. Further, the Potency result in [15] was “inactive”. The call in [5] and in [14] was inactive. In addition, the Potency in experiment [9] is 12.2 µM (active); in experiment [10] it was 24.3 µM (active).
For the compound `C[C@@H](CN(C)C)CN1c2ccccc2Sc2ccccc21`, the Potency result in experiment [1], in [4], in experiment [6], in [7], in [11] and in experiment [12] was “inactive” throughout. Also, the Potency entry in experiment [13] is “inactive”. In addition, the Potency in experiment [16] is 18.8 µM (active); in experiment [3] it was 21.1 µM (active); in experiment [8], 26.6 µM (active); in experiment [9] it was 18.8 µM (active); in experiment [10], 10.6 µM (active).
Turning to `Cc1ccccc1N=C(N)Nc1ccccc1C`, the Potency result in experiment [2], in [16], in [3], in experiment [4], in [17] and in experiment [7] was “inactive” each time. Moreover, the Potency result in experiment [8], in [9], in [10], in [11], in [12] and in [13] was “inactive” throughout. Moreover, the Potency result in experiment [15] was “inactive”. The compound was classed as inactive in experiment [5] and in experiment [14].
With `Cc1cccc(N(C)C(=S)Oc2ccc3c(c2)CCC3)c1`, the Potency entry in [1], in experiment [2], in experiment [3], in experiment [4], in [6] and in [7] was “inactive” each time. The Potency result in experiment [10], in experiment [11], in experiment [12] and in experiment [13] was “inactive” throughout. Besides, in experiment [8], the Potency is 11.9 µM (active).
`NC(=O)c1ccncc1`: the Potency entry in [2], in experiment [16], in experiment [18], in [3], in experiment [17] and in experiment [6] was “inactive” in each case. For the same compound, the Potency entry in experiment [7], in experiment [8], in experiment [9], in [10], in experiment [11] and in experiment [12] was “inactive” throughout. The Potency result in experiment [13] and in [15] was “inactive” in each case. The compound was classed as inactive in experiment [5] and in experiment [14].
In the case of `C[C@@]12CCC[C@H]1[C@@H]1CC[C@H]3C[C@@H](O)CC[C@]3(C)[C@H]1CC2`, the Potency entry in experiment [2], in [16], in experiment [3], in [6], in [7] and in experiment [10] was “inactive” throughout. Also, the Potency result in experiment [11], in experiment [12], in experiment [13] and in experiment [15] was “inactive” throughout. The compound was classed as inactive in [5] and in experiment [14]. Moreover, in experiment [9], the Potency is 26.6 µM (active).
For `C=C/C(C)=C/C/C=C(\C)CCC=C(C)C`, the Potency result in [1], in [2], in experiment [3], in experiment [4], in experiment [6] and in experiment [7] was “inactive” each time. Moreover, the Potency result in experiment [8], in experiment [9], in [10], in experiment [11], in experiment [13] and in experiment [15] was “inactive” each time. The outcome in experiment [5] and in experiment [14] was inactive.
`Cc1cc(O)c(C)c(C)c1O`: the Potency entry in [2], in experiment [16], in experiment [18], in [3], in experiment [4] and in [6] was “inactive” throughout. For the same compound, the Potency result in [7], in experiment [8], in [9], in [10], in experiment [11] and in [13] was “inactive” throughout. Besides, the Potency entry in [15] was “inactive”. Also, the result in [14] was inactive.
Regarding `CC[C@]1(O)C[C@H]2CN(CCc3c([nH]c4ccccc34)[C@@](C(=O)OC)(c3cc4c(cc3OC)N(C=O)[C@H]3[C@@](O)(C(=O)OC)[C@H](OC(C)=O)[C@]5(CC)C=CCN6CC[C@]43[C@@H]65)C2)C1`, the Potency entry in experiment [18], in [3], in experiment [4], in experiment [6], in [7] and in experiment [11] was “inactive” in each case. The Potency entry in experiment [12], in [13] and in [15] was “inactive” in each case. Moreover, the outcome in experiment [5] and in experiment [14] was inactive.
In the case of `Cc1cc(O)ccc1O`, the Potency result in experiment [1], in experiment [11], in experiment [13] and in [15] was “inactive” in each case. For the same compound, the Potency in experiment [16] and in experiment [3] was 61.8 µM (active) each time. Also, the result in experiment [14] was inactive.
Regarding `CCCCCCCC/C=C\CCCCCCCCCCCC(=O)O`, the Potency entry in experiment [2], in experiment [16], in experiment [18], in [3], in [4] and in [6] was “inactive” throughout. Moreover, the Potency result in experiment [7], in experiment [9], in [10], in experiment [11], in experiment [12] and in [13] was “inactive” throughout.

(Values after PubChem BioAssay (Tox21).)
